From PubChem BioAssay (NCI)
Compounds without any hit were thinned out: in the full panel of roughly 83,000, 20% have a hit.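 A percent growth of 40 corresponds to 60% growth inhibition; 0 means no net growth; -100 means all cells died. Active threshold: below 10.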 A number with no mark means an inactive call. The source made the active and inactive calls.

Key:
Assay in all cases: NCI-60 one-dose screen, 48 h (100 = growth as untreated, 0 = no growth, -100 = all killed)
Settings in all cases: 10 µM unless noted
NCI-H23 lung = system: NCI-H23 lung
NCI-H226 lung = system: NCI-H226 lung
NCI-H322M lung = system: NCI-H322M lung
HOP-62 NSCLC = system: HOP-62 NSCLC
NCI-H460 lung = system: NCI-H460 lung
HOP-92 NSCLC = system: HOP-92 NSCLC
NCI-H522 lung = system: NCI-H522 lung
A549/ATCC NSCLC = system: A549/ATCC NSCLC
786-0 renal = system: 786-0 renal
COLO 205 colon = system: COLO 205 colon
DU-145 prostate = system: DU-145 prostate
K-562 leukemia = system: K-562 leukemia
MALME-3M melanoma = system: MALME-3M melanoma
MDA-MB-231 breast = system: MDA-MB-231 breast
RXF 393 renal = system: RXF 393 renal
SF-268 CNS = system: SF-268 CNS
SF-295 CNS = system: SF-295 CNS
SF-539 CNS = system: SF-539 CNS
UACC-257 melanoma = system: UACC-257 melanoma
M14 melanoma = system: M14 melanoma

Row | Structure (SMILES) | growth (NCI-H23 lung) | growth (NCI-H226 lung) [%] | growth (NCI-H322M lung) [%] | growth (HOP-62 NSCLC) | growth (NCI-H460 lung) | growth (HOP-92 NSCLC) | growth (NCI-H522 lung) | growth (A549/ATCC NSCLC) | growth (786-0 renal) | growth (COLO 205 colon) | growth (DU-145 prostate) | growth (K-562 leukemia) | growth (MALME-3M melanoma) | growth (MDA-MB-231 breast) | growth (RXF 393 renal) | growth (SF-268 CNS) | growth (SF-295 CNS) | growth (SF-539 CNS) | growth (UACC-257 melanoma) [%] | growth (M14 melanoma)
1 | COc1ccc(C2CC(c3cccc(OCCCCOc4cccc(C5=NN(C(C)=O)C(c6ccc(OC)cc6)C5)c4)c3)=NN2C(C)=O)cc1 (stereo not given) | 57% | 62.3 | 91 | 71.3% | 66.6% | 68.7% | 53.2% | 68.2% | 86.3% | 82.8% | 81.6% | 37% | 105% | 77.3% | 95.2% | 74.8% | 44.3% | 81.5% | 46.8 | 85.3%
2 | CCOC(=O)c1c(NC(=O)c2cccc(C(F)(F)F)c2)sc2c3c(ccc12)OCN(C)C3 | 83.6% | 77.8 | 18 | -87.6% (active) | -75.9% (active) | 15.2% | -15% (active) | -77.7% (active) | -71.9% (active) | -57.6% (active) | -16.8% (active) | -64.1% (active) | -53.9% (active) | -95.9% (active) | -91.4% (active) | -57.3% (active) | 44.6% | -0.959% (active) | 30.8 | -17% (active)
3 | CC(C)C(/C=C/c1[nH]ncc1-c1cc(Cl)ccc1O)N1CCOCC1 (stereo not given) | 96.7% | 85.2 | 88.7 | 92.3% | 105% | 88.4% | 95.8% | 96.7% | 101% | 109% | 100% | 82.3% | 106% | 106% | 88.3% | 88.5% | 96% | 97.5% | 103 | 97.5%
4 | C#Cc1nc(/C=C\CCCCCCC(=O)NO)cs1 | -63.5% (active) | 74.2 | 78.4 | 79.7% | 55.4% | -75.3% (active) | -59.8% (active) | 67.6% | -78.5% (active) | 84.7% | 39.2% | 14.7% | -19.8% (active) | -11.8% (active) | -4.23% (active) | 79.4% | 65.3% | -81.3% (active) | 38.2 | 61.6%
5 | O=[N+]([O-])c1ccc(NC(=S)NNC(=S)Nc2ccc(F)cc2)cc1 | 89.6% | 94.2 | 76.9 | 97% | 90.9% | 72.9% | 70.1% | 88.2% | 97.3% | 115% | 105% | 49.8% | 90.1% | 92.4% | 104% | 95.1% | 82.3% | 94.9% | 97.8 | 92.1%
6 | O=C1/C(=C/C=C/c2ccco2)SC(=S)N1Cc1ccccc1 | 89.6% | 95.2 | 91.8 | 105% | 95.2% | 87.1% | 98.4% | 93.7% | 101% | 121% | 93.8% | 71.2% | 87.2% | 92.7% | 95.3% | 89.7% | 97% | 101% | 91.6 | 92.1%
7 | Cc1cc2nc(C(Cl)Cl)nc(-c3ccc(S(=O)(=O)N(C)C)cc3)n2n1 | 44.4% | 71.8 | 69.3 | 32.8% | 27.5% | 50% | 76.9% | 37% | 94.5% | 25.2% | 45.1% | 14.1% | 17.3% | 12.6% | 59.5% | 67.6% | 66.3% | 69.4% | 87 | 37.1%
8 | O=C(CCCCCCNC(=O)C(O)(O)C(F)(F)F)Nc1ccc(-c2ccccc2)cc1 | 9.87% (active) | 39.4 | 28.2 | -4.5% (active) | 7.65% (active) | -13.6% (active) | -30.9% (active) | 8.66% (active) | 22.8% | -61.9% (active) | 12% | 9.55% (active) | 3.09% (active) | 25% | -45% (active) | -4.51% (active) | -32.1% (active) | 19.7% | 14.8 | 20.7%
